Only a sample is shown. The hit rate among all sequences tested is not known here. Values without a mark were called inactive.
B1: il10ra_site1_normal_mot_HHH_b2_03220_af2_000000223_0001_23_40_H_._HHH_b1_05042_0001_0000100015_0000001_0 (protein)
chain: SSSSSRELSEEAWELLREILELIYEGDEERAQELLREVEEIAEEANSFALEYTVRILKEQLSSSS
B2: il10ra_site1_sap_22_mot_690a356816548de866c59e88e666ab0a_0001_1_af2_000000025_0001_1_13_H_._HHH_b1_01796_af2_0001_0000400019_0000001_0_0001_af2pred_0001 (protein)
chain: SSSSDIAEADARQAFKLLEIAHEQNDEELLERALELLEYLARLSNDPEAERLLEEAEKLVGSSSS
B3: il10ra_site1_normal_mot_HHH_b1_01082_af2_000000031_0001_3_19_H_._HHH_b1_06064_0001_0000200007_0000001_0 (protein)
chain: SSSSSYEEVKKLIERIVELLRRGDHEEAEKLIRELEELAEELNNPSLRFVVRLLEEVLERLSSSS
B4: il10ra_site1_sap_17_mot_HHH_b1_03763_000000209_0001_22_38_H_._HHH_b1_06016_0001_0000500017_0000001_0_0001 (protein)
chain: SSSSDDDEELLEAALRIAEQALEAGDPESARLILLAAARIAEELGNEELLEEIRRLLEEIRSSSS
B5: il10ra_site1_normal_mot_HHH_b2_04131_000000071_0001_1_16_H_._HHH_b2_02423_af2_0001_0000200002_0000002_0 (protein)
chain: SSSSSSDEELQRLLHELLRLYLKGDPRVEEVAEELRELAEELNNEVARFIVEAVERRLSSSSSSS
B6: il10ra_site1_sap_21_mot_HHH_b1_05126_000000010_0001_38_52_H_._HHH_b2_05985_af2_0001_0000600013_0000001_1_0001 (protein)
chain: SSSSDLEEEIEKLLEELEELIKEGDRERITELALKIVKLIYEAKNAELLRRLWELVKAFYSSSSS
B7: il10ra_site1_normal_mot_HHH_b1_04771_000000013_0001_40_56_H_._HHH_b1_06413_0001_0000200008_0000001_0 (protein)
chain: SSSSDLDERVSRLSQEVFRLALRGNPEEAEKVVEEAIELAEEANNERALRVLRDLEQVLESSSSS
B8: il10ra_site1_normal_mot_HHH_b1_02997_000000220_0001_39_52_H_._HHH_b1_04476_0001_0000500018_0000001_0_af2pred_dldesign_0_af2pred (protein)
chain: SSSSSSSNEEVVALLRRAMEEPDPEEAKRLAEEALRLAQANNNEILAHTAQLLLEQLESSSSSSS
B9: il10ra_site1_sap_25_mot_HHH_b2_05761_af2_000000185_0001_1_18_H_._HHH_b1_05595_af2_0001_0000200006_0000001_0_0001 (protein)
chain: SSSSDEDERYVELSLRFAEWLLKEGDPEAAKRILEAAREIAERANNEELREELEELLEKIGSSSS
B10: il10ra_site1_normal_mot_3af0db62db2b275566dae2e03bf881fa_0001_000000003_0001_37_50_H_._HHH_b2_06527_0001_0000300018_0000001_0_af2pred_0001 (protein)
chain: SSSSSSDLEQQVRAAIWFAKNIHNPTVRRKALEFALKIAEEINNEELVEEIRELLEQVNSSSSSS
B11: il10ra_site1_normal_mot_3c6ad1a4bc7d4f5cf55cee527202d42a_0001_000000108_0001_32_49_H_._HHH_b2_03602_af2_0001_0000600008_0000001_0_af2pred_dldesign_0_af2pred (protein)
chain: SSSSSDKEYYDALVKYYKEALALGKPEAAEKIALKGAEMRLEGKSLEEFEEKAKEILEEESSSSS
B12: il10ra_site1_sap_23_mot_39ab2cb694c8b9c1dc7e65c0d672c93e_0001_000000036_0001_53_65_H_._HHH_b1_07337_0001_0000100009_0000001_0_0001 (protein)
chain: SSSSDEEYKEVKRLIEEIAEALRNNDEELVRELLEELRELAEEINNPAAEFSLRILEEALNSSSS
B13: il10ra_site1_normal_mot_HHH_b2_00277_af2_000000172_0001_1_17_H_._HHH_eva_0065_0002_0000400034_0000001_0 (protein)
chain: DPEKEKLEEEIREVLERFEKGKIDPEEAKELLSRLAFKAARLGDDEAVELAIRAYAAIHQAEQRS
B14: il10ra_site1_normal_mot_HHH_b2_00033_000000036_0001_41_54_H_._HHH_b1_08598_0001_0000300016_0000002_0 (protein)
chain: SSSSSSSDFQELALRALRLLIKRNDKELFQELWRLVKEIAEHGDPELREELEEFLEEISSSSSSS
B15: il10ra_site1_sap_19_mot_2fa031a62b9321f410fa37cb4b35ac9e_0001_af2_000000160_0001_1_14_H_._HHH_b2_08251_af2_0001_0000200005_0000002_0_0001 (protein)
chain: SSSSSDQEEAVELSLEAFRLALRGDPEEARRVLEEALELAEEAGDERMAKVIRDMLRALSSSSSS
B16: il10ra_site1_normal_mot_HHH_b2_00475_000000107_0001_44_57_H_._HHH_b2_01638_af2_0001_0000200008_0000002_0 (protein)
chain: SSSSEEEQRVAELLFRALRLLAEGNPEEAEKVVEEAQKLAEENNDEELRKYVEILRHFIESHSSS
B17: il10ra_site1_sap_16_mot_8756ee2cf497b5429c717dfc0c0bcfd6_0001_000000186_0001_1_13_H_._HHH_b1_03338_0001_0000100002_0000003_0_0001 (protein)
chain: SSSSTLEWSVKFMLEIVEELLERGDKEKAEHLLEALLRHLKEAGDPELLREVEELLEEVRKSSSS
B18: il10ra_site1_normal_mot_HHH_b2_02116_af2_000000165_0001_41_55_H_._HHH_b1_06457_0001_0000100001_0000001_0 (protein)
chain: SSSDHERAVELLLRAAEIAFERGNPHQARAAIRLAREIAERINDEELEELVEEVERRLEESSSSS
B19: il10ra_site1_sap_14_mot_HHH_b1_08411_af2_000000053_0001_1_20_H_._HHH_b1_08108_0001_0000200028_0000001_0_0001 (protein)
chain: SSSSSSDEYREAYELIEEAFHIEDEEEARELLEEAKELAERAGNWALRFAIQLLLEDLSSSSSSS
B20: il10ra_site1_sap_24_mot_HHH_b1_06912_af2_000000235_0001_1_15_H_._HHH_b1_04651_0001_0000100003_0000001_0_0001 (protein)
chain: SSSSDQELYRKVEELIEEAIELQRRGNPEEARRLLEELLEELEELNNPNMLYNVRHLLKAISSSS
B21: il10ra_site1_sap_19_mot_HHH_b1_05021_af2_000000167_0001_42_56_H_._HHH_b1_02196_0001_0000400015_0000002_0_0001 (protein)
chain: SSSSDAEEYLREVAVELLELFREGDPEKAEELLEEAREFLEEKGNRELVRMIEFQFRASEWSSSS
B22: il10ra_site1_normal_mot_HHH_b1_02397_af2_000000085_0001_39_57_H_._HHH_b1_03194_0001_0000100004_0000002_0 (protein)
chain: SSSSSSDVEELLERLEELLEEGNHEEAARLLQEALRHAFRNSDPELLKELHEFAKRLASSSSSSS
B23: il10ra_site1_sap_15_mot_HHH_b1_03531_000000273_0001_41_54_H_._HHH_b2_00993_0001_0000200012_0000001_0_0001_af2pred_0001 (protein)
chain: SSSSTEEEIRELLEEVEELIERGNNHEAAKLLKKLAELISELNNDELLKELRELAQLVIRVSSSS
B24: il10ra_site1_normal_mot_HHH_b1_06789_af2_000000041_0001_1_20_H_._HHH_b2_03029_0001_0000300011_0000002_0 (protein)
chain: SSSSSAEYLVRQALKAAKRLYEQGDPERAKEAIEIAENLARNANNPELEKLVEEFAEELENSSSS
B25: il10ra_site1_normal_mot_HHH_b2_00033_000000036_0001_41_54_H_._HHH_b1_00990_0001_0000100001_0000001_0 (protein)
chain: SSSDETEEASELAAEAIRLAIRLGDEEIFQELWELFKLVIREGDPEVTERLEELLEELRERSSSS
B26: il10ra_site1_sap_20_mot_HHH_b1_02766_af2_000000078_0001_42_56_H_._HHH_b2_04892_0001_0001000047_0000001_0_0001 (protein)
chain: SSSSDELSEEAMKLIERASELDQNGNPEEAKEVLERAEELAEEAGNRVLAWNIRFLLRRLSSSSS
B27: il10ra_site1_sap_22_mot_HHH_b2_03328_af2_000000127_0001_1_19_H_._HHH_b1_06177_0001_0000200023_0000001_0_0001 (protein)
chain: SSSSTQELYELLRRIVELDHKGNLEEAERLLEELEELARERNDPNIRMQVEFLEEIIRRNLSSSS
B28: il10ra_site1_normal_mot_HHH_b1_04514_000000156_0001_1_18_H_._HHH_b1_03241_0001_0000100007_0000001_0 (protein)
chain: SSSSYEEVKELIEEIIELAREGNPEEAEKVLRELERLAEELNNPAIRFVVRLLEEVIERQSSSSS
B29: il10ra_site1_sap_15_mot_HHH_b2_02354_af2_000000157_0001_40_56_H_._HHH_b1_07270_0001_0000500051_0000001_1_0001 (protein)
chain: SSSSSEQERAALRFAKWLIEIIEETGNPSARRSLEVMLWLLERINSEEAEELLKEAEELLSSSSS
B30: il10ra_site1_normal_mot_39ab2cb694c8b9c1dc7e65c0d672c93e_0001_000000036_0001_53_65_H_._HHH_b1_05574_0001_0000300023_0000001_0 (protein)
chain: SSSSSEEERIEELIEEAKELLERGNPEEALELVLEALRLAYQNRNAELLQELWRLAKEIASSSSS
B31: il10ra_site1_normal_mot_HHH_b2_05548_000000224_0001_41_54_H_._HHH_b1_07835_0001_0000100002_0000002_0_af2pred_0001 (protein)
chain: SSSSSDEEVEQLLEEAERLLKEGNPEEAAKVVAKAAELALELGNVELIKLVVELLRLIANSSSSS
B32: il10ra_site1_normal_mot_HHH_b1_00999_000000080_0001_41_55_H_._HHH_b1_01870_0001_0000600018_0000001_0 (protein)
chain: SSSSSSSEEEVEELLEEAKEIDDPREAARVLQEATHIALRNQNPELLRLVWEVVKRLGSSSSSSS
B33: il10ra_site1_normal_mot_HHH_b2_04945_000000076_0001_1_19_H_._HHH_b2_05056_0001_0000400022_0000001_0 (protein)
chain: SSSSTDELFEEVRRIIEEAVRLYREGNPEEARRLVEEALELAEENNNFALVFALEHLLRDLSSSS
B34: il10ra_site1_normal_mot_HHH_b2_07144_000000289_0001_1_18_H_._HHH_b2_04284_0001_0000200013_0000001_1 (protein)
chain: SSSSSENHRAYELSREAAELLRQGNEEEAREVLEEVKEIAEEANNPILEFAARAIEKAVNSSSSS
B35: il10ra_site1_normal_mot_HHH_b2_01032_000000296_0001_1_18_H_._HHH_b1_04384_af2_0001_0000600026_0000001_1 (protein)
chain: SSSSSDEEEELLELSRQAFELALRGNPEEAREVLEEAERLARELGDERLLRLVEELLQALSSSSS
B36: il10ra_site1_sap_16_mot_HHH_b2_00093_af2_000000025_0001_40_54_H_._HHH_b1_03751_0001_0001000047_0000001_0_0001_af2pred_0001 (protein)
chain: SSSSSEEERFYQLLLEALRLARRLNDEEVEEELRELLEEYKQKGDPRVEERIEELLKELRSSSSS
B37: il10ra_site1_sap_29_mot_HHH_b2_02354_af2_000000157_0001_40_56_H_._ems_3hM_2942_af2_0001_0000100002_0000002_1_0001_af2pred_0001 (protein)
chain: SSSSTAEEDVRLAIAAAELALKAGDPEKARRALEIAKLIARQGNNPELEEELEELEEEINSSSSS

Target: il10ra, Q13651
Experiment: yeast display titration

Chain of il10ra, Q13651 (Q13651 whole entry): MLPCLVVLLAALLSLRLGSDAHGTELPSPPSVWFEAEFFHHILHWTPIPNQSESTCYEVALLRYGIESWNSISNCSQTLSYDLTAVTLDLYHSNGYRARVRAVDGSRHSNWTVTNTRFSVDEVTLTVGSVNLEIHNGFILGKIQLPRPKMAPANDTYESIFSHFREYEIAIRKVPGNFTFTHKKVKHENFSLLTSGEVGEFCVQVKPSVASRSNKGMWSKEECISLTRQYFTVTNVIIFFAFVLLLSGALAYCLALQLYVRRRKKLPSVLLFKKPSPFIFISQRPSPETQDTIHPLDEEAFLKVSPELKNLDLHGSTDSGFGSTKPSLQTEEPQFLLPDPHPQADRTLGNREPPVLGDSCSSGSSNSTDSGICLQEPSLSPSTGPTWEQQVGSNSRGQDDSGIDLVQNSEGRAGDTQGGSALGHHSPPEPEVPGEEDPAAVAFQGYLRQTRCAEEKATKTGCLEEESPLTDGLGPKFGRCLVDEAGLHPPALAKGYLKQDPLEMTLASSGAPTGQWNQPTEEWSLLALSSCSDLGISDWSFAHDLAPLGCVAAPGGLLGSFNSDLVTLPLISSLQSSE

Binder	apparent Kd
B1	no binding seen
B2	no binding seen
B3	no binding seen
B4	no binding seen
B5	no binding seen
B6	no binding seen
B7	no binding seen
B8	no binding seen
B9	no binding seen
B10	no binding seen
B11	no binding seen
B12	no binding seen
B13	no binding seen
B14	no binding seen
B15	no binding seen
B16	no binding seen
B17	no binding seen
B18	no binding seen
B19	no binding seen

Binder	apparent Kd
B20	no binding seen
B21	no binding seen
B22	no binding seen
B23	no binding seen
B24	no binding seen
B25	no binding seen
B26	no binding seen
B27	> 1760 nM
B28	> 786 nM
B29	no binding seen
B30	no binding seen
B31	no binding seen
B32	no binding seen
B33	no binding seen
B34	no binding seen
B35	no binding seen
B36	no binding seen
B37	> 1500 nM
